Test results published in PubChem BioAssay (EPA / NIEHS).
Active and inactive are the calls of the source. Rule for the calls: active = hit-call score of the fitted dose curve at least 0.9, where 1 is the maximum; inactive = score below 0.9.

The molecules below were run on Glutamate-cysteine ligase regulatory (GCLM), GCLM (gene 2730) (assay: LTEA_HepaRG_GCLM: Life Technologies and Expression Analysis (LTEA) Assay for Glutamate-cysteine ligase regulatory (GCLM) using HepaRG (AID 2283500)). Details: mRNA level, 48 h; actives raise or lower the signal.
Method: LTEA_HepaRG is a cell based, multiplexed-readout assay that uses HepaRG, a human liver cell line, with measurements taken at 48 hours after chemical dosing on a 96-well plate.LTEA_HepaRG_GCLM is one of 102 assay component(s) measured in the LTEA HepaRG cell culture assay. It is a marker of Cell proliferation, survival, death.Data from the assay component LTEA_HepaRG_GCLM was analyzed into 1 endpoint. This assay endpoint, LTEA_HepaRG_GCLM, was analyzed with bidirectional fitting relative to DMSO as the negative control and baseline of activity. Using a type of inducible reporter, measures of mRNA induction for gain or loss-of-signal activity can be used to understand regulation of transcription factor activity. To generalize the intended target to other relatable targets, this assay endpoint is annotated to the ligase intended target family, where the subfamily is C-N ligase.
A total of 1060 chemcials from the ToxCast library were tested in eight-point concentration-response experiments. Cell culture and cytotoxicity assays were conducted at Thermo Fisher Scientific's Custom Services facility (Madison, WI). A single lot of human HepaRG cells (Thermo Fisher Scientific, Frederick, MD) was used for the cell culture experiments. 96-well format collagen type I coated plates of human HepaRG cells were prepared using established methods. Briefly, cryopreserved HepaRG cells were thawed, plated at a density of approximately 100,000 cells/well in HepaRG Thaw, Plate, and General Purpose media (HPRG770, Thermo Fisher Scientific), and incubated for 48 hours. 0.5% DMSO was selected as vehicle control to balance the requisite need of DMSO in HepaRG cultures to maintain differentiation (for example, baseline metabolism, proportions of hepatocytes vs. cholangiocytes), while enabling further hepatic receptor pathway activation (for example, PXR and CAR) in response to chemical exposure. 48 hours after plating, the culture medium was replaced with HepaRG Serum-Free Incudtion Media. Cells were exposed to each test chemical in duplicate and maintained in CO2 incubators for another 48 hours. Chemical plates were thawed to room temperature and 200x concentrations of treatment groups were prepared. 8-point conentration-reponse curves were made with the highest exposure at 100 uM, followed by half-log dilutions, all in 0.5% DMSO. Each test plate contained variouse controls, induction positive controls (1mM phenobarbital), cytotoxicity positive controls ([…] aflatoxin B1), vehicle controls (0.5% DMSO), and total lysis controls (0.5% DMSO). Cell morphology images were taken using an Essen IncuCyte FLR automated microscope, with six 96-well plates imaged in about 24 minutes. Images were captured and exported and JPEG files. Spent culture media was transfered to black-well plates for the LDH assay, and remaining media was sorted at -80 C for later use. Cells were treated with RLT buffer and frozen until shipped for gene expression analysis. Total RNA was isolated from the cell suspension in 75 uL of Buffer RLT (Qiagen, Germantown, MD 20874) by Quintiles/Expression Analysis (Durham, NC) using a custom isolation procedure. Total RNA from each plate well was transferred to a preamplification plate. Fluidigm's 96.96 Dynamic ArrayTM (Fluidigm, Amsterdam, the Netherlands) technology was used for gene expression analyses by quantitative reverse transcription polymerase chain reaction (qRT-PCR, performed by Quintiles/Expression Analysis, Durham, NC)89. Standard TaqManTM Assays (Applied Biosystems/ThermoFisher Scientific, Foster City, CA) were used to assess the expression of 93 genes selected based on their selectivity and sensitivity to important hepatic receptors known to be modulated by environmental chemicals; importance in human hepatocyte functionality; and hepatotoxicity. […]

outcome, inactive:
O=C1NC(=O)C(c2ccccc2)(c2ccccc2)N1
CC1(C)C(=O)NC(=O)N1CO
NCCOCCOCCN
CC(C)COC(=O)CCCCC(=O)OCC(C)C
OCC(CO)n1cnc(-c2ccc(F)cc2)c1-c1ccnc(Oc2ccccc2)n1
COC(=O)CCCC(=O)OC
Cn1cnc2c1c(=O)[nH]c(=O)n2C
CC(C)(C)c1ccccc1
CCCCCCCCCC[N+](C)(C)[O-]
C#CC(O)C(CC)CCCC (stereo not given)
O=C(N[C@@H](c1ccccc1)[C@@H]1CCCCN1)c1cccc(C(F)(F)F)c1Cl
CCCCCCCC(=O)OC
CC(C)OC(=O)C(C)(C)Oc1ccc(C(=O)c2ccc(Cl)cc2)cc1
CC(=O)O
CSc1ccc(Oc2ccc(S(N)(=O)=O)cc2CN(C)C)cc1C
CCCCOC(=O)CCCCC(=O)OCCCC
CCCCC(CC)COP(=O)(OCC(CC)CCCC)OCC(CC)CCCC (stereo not given)
O=C(Oc1ccccc1)c1cccc(C(=O)Oc2ccccc2)c1
O=Cc1ccccc1C=O
CC(N)=O
NC(=Nc1ccccc1)Nc1ccccc1
CCOCCOCCO
Oc1ccccc1O
Cc1cc(SC2=C(O)C[C@@](CCc3ccc(N)cc3)(C(C)C)OC2=O)c(C(C)(C)C)cc1CO
Cc1occc(=O)c1O
c1ccc2occc2c1
Oc1ccc(O)cc1
O=C1OC(c2ccc(O)cc2)(c2ccc(O)cc2)c2ccccc21
CC(=O)S[C@H](C(=O)N[C@H]1Cc2ccccc2[C@H]2CCC[C@@H](C(=O)O)N2C1=O)C(C)C
CC(=O)OC1CC(C)OC(C)O1 (stereo not given)
CC(C)(O)c1ccc(CNC(=O)c2cccnc2Oc2ccc(F)cc2)cc1
Cc1ccc(C(C)(C)C)c(O)c1
COC(=O)[C@H]1[C@H]2C[C@@H]3c4[nH]c5cc(OC)ccc5c4CCN3C[C@H]2C[C@@H](OC(=O)c2cc(OC)c(OC)c(OC)c2)[C@@H]1OC
S=c1[nH]c2ccccc2s1
C/C=C/c1ccc(OC)cc1
CN(C)C(=O)NC1(c2ccccc2)CCN(CC[C@@]2(c3ccc(F)c(F)c3)CN(C(=O)c3ccccc3)CCO2)CC1
O=C1O[C@H]([C@H](O)CO)C(O)=C1O
Nc1nc(=S)c2[nH]cnc2[nH]1
CCCCCCC(C=O)=Cc1ccccc1

AC50, active:
COc1ccc(C(=O)Nc2nc3ccccc3c(NCc3ccccc3)c2C#N)cc1 10.9 µM
